Mcl1-Bid inh – Mcl-1/Bid binding inhibitors, primary screen, biochemical, TR-FRET, 1536-well | Induced myeloid leukemia cell differentiation protein Mcl-1 (Homo sapiens), Q07820 | TR-FRET Mcl-1/Bid-Dy647 peptide binding | inhibition, % at 21.7 µM | hit rate 0.97% among 220,000;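 active = compounds that cut the binding signal by more than half at the single screening dose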;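 note: His-tagged Mcl-1 with europium anti-His antibody binding Bid BH3 peptide; 0% = Mcl-1 plus peptide wells and 100% = peptide-only wells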
GLD-1 TGE inh – GLD-1/TGE RNA complex disruptors, primary screen, biochemical, fluorescence polarization. purified GLD-1 + fluorescein TGE RNA. hit rate 0.44% among 320,000. Female germline-specific tumor suppressor gld-1 (Caenorhabditis elegans), Q17339. AID 2280, 2010. inhibition, % at 5.96 µM;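 active = percent inhibition above a per-plate cutoff, the plate mean of test compounds plus 3 SD, cut at about 30% in these data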;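 note: 0% = DMSO wells with GLD-1 and probe and 100% = wells lacking GLD-1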
Target sequence (Q17339 whole entry, looked up): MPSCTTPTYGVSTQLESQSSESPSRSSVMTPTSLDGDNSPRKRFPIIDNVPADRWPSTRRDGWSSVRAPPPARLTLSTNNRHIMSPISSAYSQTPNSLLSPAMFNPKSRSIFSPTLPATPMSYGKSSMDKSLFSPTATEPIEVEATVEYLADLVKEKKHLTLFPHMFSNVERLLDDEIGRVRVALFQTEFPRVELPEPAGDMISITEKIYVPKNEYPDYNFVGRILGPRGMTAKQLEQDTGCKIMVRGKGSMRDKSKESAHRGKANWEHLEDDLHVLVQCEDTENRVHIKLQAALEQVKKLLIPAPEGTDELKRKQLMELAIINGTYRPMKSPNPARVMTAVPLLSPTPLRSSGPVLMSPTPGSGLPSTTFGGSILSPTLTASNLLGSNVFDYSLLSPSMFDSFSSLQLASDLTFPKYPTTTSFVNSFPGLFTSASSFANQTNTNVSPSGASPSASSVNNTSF
Mcl-1 Bim block – inhibitors of Bim peptide binding to Mcl-1, primary screen, biochemical, bead-based flow cytometry, multiplex | hit rate 0.1% among 190,000 | inhibition, % at 10 µM | Bim peptide-Mcl-1 binding | AID 1009, 2008 | Induced myeloid leukemia cell differentiation protein Mcl-1 (Homo sapiens), Q07820; in the data active = inhibition above about 40%;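 note: 0% = no compound tracer wells and 100% = peptide blocker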
Mcl1 Noxa PPI – Mcl-1/Noxa binding inhibitors, primary screen, biochemical, TR-FRET, 1536-well. Induced myeloid leukemia cell differentiation protein Mcl-1 (Homo sapiens), Q07820. TR-FRET Mcl-1/Noxa peptide binding, 2 h. inhibition, % at 21.7 µM. hit rate 1.5% among 220,000. AID 1022, 2008;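 active = compounds that cut the protein-peptide binding signal by more than 50% relative to plate controls in a single-dose test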;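 note: His-tagged Mcl-1 with rhodamine Noxa BH3 peptide and terbium anti-His antibody; 0% = Mcl-1 plus Noxa peptide wells and 100% = peptide-only wells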
BCLXL inh – inhibitors of human Bcl-xL, primary screen, biochemical, fluorescence polarization, HTS | inhibition, % at 10.9 µM | hit rate 0.7% among 320,000 | GST-Bcl-xL / FITC-Bim BH3 peptide fluorescence polarization;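 active = inhibition above the mean of all tested compounds plus 3 SD, cutoff set per campaign, cut at about 30% in these data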;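 note: 0% = DMSO wells and 100% = unlabeled Bim-BH3 peptide competitor; inhibitors lower millipolarization by displacing the labeled peptide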
Target sequence (Q07817 whole entry, looked up): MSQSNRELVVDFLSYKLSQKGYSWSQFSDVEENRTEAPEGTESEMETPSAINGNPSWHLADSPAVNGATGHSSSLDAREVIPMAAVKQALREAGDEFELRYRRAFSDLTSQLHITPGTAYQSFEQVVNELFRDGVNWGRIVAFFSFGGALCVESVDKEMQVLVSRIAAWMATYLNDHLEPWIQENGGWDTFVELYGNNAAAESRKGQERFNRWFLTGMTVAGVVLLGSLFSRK
MCL1-BIM inh – inhibitors of MCL1 binding to BIM-BH3, primary screen, biochemical, fluorescence polarization; Induced myeloid leukemia cell differentiation protein Mcl-1 (Homo sapiens), Q07820; GST-MCL1 / FITC-Bim-BH3 fluorescence polarization; inhibition, % at 10.9 µM; hit rate 0.68% among 320,000;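 active = inhibition above the mean inhibition of all tested compounds plus 3 SD, set per campaign, cut at about 40% in these data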;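 note: 0% = DMSO wells and 100% = unlabeled Bim-BH3 peptide control; higher means more loss of mP so more displacement of Bim peptide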
* = called active by the depositor; nt = no result given. Most compounds without a hit are left out; they make up all but 2.3% or so of the library.

SMILES	Mcl1-Bid inh	GLD-1 TGE inh	Mcl-1 Bim block	Mcl1 Noxa PPI	BCLXL inh	MCL1-BIM inh
O=S(=O)(Nc1ccc(-c2cnco2)cc1)c1ccccc1	-3.7	9.8	nt	2.2	30.6*	22.3
CC1Oc2cc3oc4c(O)c(O)ccc4c(=O)c3c(O)c2C1(C)C (stereo unspecified)	nt	31.0*	nt	nt	10.2	13.2
Cc1ccn(CCNC(=O)C2CCC(=O)N(Cc3ccc(Cl)cc3)C2)n1 (stereo unspecified)	nt	2.8	nt	nt	-1.1	3.3
Cc1ccc(CNC(=O)C(NS(=O)(=O)c2cccc3nsnc23)C(C)C)cc1 (stereo unspecified)	nt	1.8	nt	nt	0.7	5.5
CCN(CC)c1ccc(NC(=O)c2cnn(CC)c2)cc1	17.9	-8.8	-3.0	66.1*	-2.0	2.3
CCn1c(=O)ccc2cc([N+](=O)[O-])ccc21	1.9	5.4	-2.0	8.6	4.4	3.0
O=C(CSc1nnc(SCc2ccccc2Cl)s1)N/N=C/c1c[nH]c2ccccc12	21.8	4.7	-8.0	26.5	3.8	4.5
CN(C)c1ccc(C(CNC(=O)c2ccccc2Br)c2c[nH]c3ccccc23)cc1 (stereo unspecified)	-54.7	3.6	-4.0	77.5*	-1.5	-4.9
COc1ccc(NC(=O)CS(=O)(=O)c2ccc(F)cc2)cc1	nt	-3.8	nt	nt	2.6	6.9
CC(C)N1C(=O)/C(=C/c2nc3ccccc3c(=O)n2-c2ccccc2)c2ccccc21	77.9*	2.5	0.0	54.9*	4.3	6.5
CCN(CC)c1ccc(NC(=O)CCCOc2cccc(C)c2)cc1	-49.2	nt	1.0	77.0*	nt	nt
C=CCc1c(C)nc(SCCC)[nH]c1=O	3.0	1.1	-3.0	97.9*	3.3	-4.1
O=C(COC(=O)C1CC1)Nc1ncc(Cl)cc1Cl	nt	15.3	nt	nt	23.9	30.5
O=S(=O)(NNc1ncc(C(F)(F)F)cc1Cl)c1ccc(F)cc1F	nt	3.6	nt	nt	nt	nt
O=C(COC(=O)/C=C/c1ccco1)NCc1ccccc1	-18.2	2.5	6.0	5.7	0.7	-2.4
Cn1c(SCCC#N)nnc1-c1ccc(F)cc1	-33.6	7.1	-2.0	3.8	5.5	12.9
c1cncc(Nc2c3ccccc3nc3ccccc23)c1	nt	10.6	nt	nt	7.9	9.8
O=C(Nc1ccc2c(c1)OCO2)c1cc2ncc(Br)cn2n1	-57.9	nt	3.0	57.5*	nt	nt
Cc1ccc2c(c1)c1c(n2CC(O)Cn2nc(C)c(Br)c2C)C(=O)CCC1 (stereo unspecified)	-7.8	-5.2	3.0	9.3	1.4	-4.1
Cc1cc(OC(=O)C(C)(C)C)c([N+](=O)[O-])c(=O)[nH]1	15.5	8.1	0.0	-3.6	6.8	-7.7
Cc1nnc(Sc2cc(NCCO)c([N+](=O)[O-])c3nonc23)s1	-88.7	nt	5.0	76.7*	nt	nt
COc1cccc2c1c(NC(=O)Nc1ccc(F)cc1F)nn2C	67.0*	0.3	nt	5.1	-3.9	-5.0
OC(COCc1ccccc1)CN1CCN(Cc2ccc3c(c2)OCO3)CC1 (stereo unspecified)	8.7	0.3	-1.0	55.1*	1.2	-4.8
Cc1cc(=O)[nH]c(SCC(=O)Nc2ccc(C)c(S(=O)(=O)N3CCCCC3)c2)n1	-68.1	0.6	nt	10.1	-1.8	-5.0
Cc1ccc([N+](=O)[O-])cc1N=Nc1c(-c2ccc([N+](=O)[O-])cc2)[nH]n(C(N)=S)c1=O	67.8*	nt	0.0	110.9*	nt	nt
SMILES	Mcl1-Bid inh	GLD-1 TGE inh	Mcl-1 Bim block	Mcl1 Noxa PPI	BCLXL inh	MCL1-BIM inh
COc1cc(/C=C(\C#N)c2nc3ccccc3o2)ccc1O	-80.1	-157.7	nt	32.2	-66.4	-93.3
NC1CCN(c2c(F)cc3c(=O)c(C(=O)O)cn(C4CC4)c3c2Cl)C1 (stereo unspecified)	63.0*	3.9	nt	-36.8	-0.6	-11.5
Cc1cnn(C(=O)c2cc(-c3ccccn3)nc3ccc(Cl)cc23)c1	-12.3	0.8	0.0	32.7	31.1*	27.5
COC(=O)c1ccc(CNC(=O)c2c3c(nc4ccccc24)CCN(Cc2ccccc2)C3)cc1	94.0*	11.9	-4.0	26.2	9.8	-9.4
C=CCOC(=O)C1=C(C)N=c2s/c(=C3\C(=O)N(CC(=O)O)c4ccccc43)c(=O)n2C1c1ccc(OC)cc1 (stereo unspecified)	2.8	0.6	nt	80.6*	20.0	15.7
CCOc1ccc(NC(=O)NCC2CCN(c3ccc(OC)cc3)C2)cc1 (stereo unspecified)	-9.6	3.5	-4.0	-7.0	8.3	7.7
COC(=O)/C=C/c1ccc2c(c1)OCO2	-11.6	1.9	1.0	2.0	3.0	-1.8
CSc1ccccc1NC(=O)c1noc2c1CCC2	-34.0	3.9	-2.0	66.2*	8.1	33.5
Cn1cccc1CNCC(O)c1ccccc1 (stereo unspecified)	nt	4.9	nt	nt	7.2	7.3
CCOc1ccc2sc(NS(=O)(=O)c3ccc(OC)c(OC)c3)nc2c1	-38.9	9.0	-1.0	-13.7	63.8*	29.4
CC(Oc1ccc2c3c(c(=O)oc2c1)CCCC3)C(=O)NCc1ccccn1 (stereo unspecified)	nt	-0.7	nt	nt	0.3	0.3
COc1cc(/C=N\Nc2nc(-c3ccc(C)cc3)c(NC(C)=O)s2)ccc1O	-53.2	-3.6	nt	83.3*	-0.1	1.3
c1ccc(C(c2nnnn2C2CCCCC2)N2CCc3ccccc3C2)nc1 (stereo unspecified)	-11.4	24.9	-2.0	-10.4	30.5*	29.2
Nc1ccc(Nc2nc(-c3cc4ccccc4oc3=O)cs2)cc1	-30.7	-0.6	0.0	58.7*	3.4	3.5
Cc1cc(NC(=O)CSCC(=O)OCC(=O)Nc2ccc(OC(F)F)cc2)no1	nt	-2.9	nt	nt	5.4	6.5
CN1CCC(NC(=O)CCc2ccccc2)CC1	nt	1.2	nt	nt	4.5	5.1
Cc1ccccc1OCC(=O)Nc1cnn(CCCC(=O)O)c1	nt	-0.1	nt	nt	3.7	-0.9
O=C(COC(=O)Cn1cnc2ccccc21)Nc1cc(S(=O)(=O)N2CCOCC2)ccc1Cl	3.0	8.2	nt	-0.3	-2.5	-0.8
CN1CCc2c(sc3c2c(=O)n(-c2ccc(Cl)cc2)c2nncn32)C1	-23.8	3.6	-5.0	31.5	8.3	9.8
Oc1ccccc1Nc1nc(NCc2ccco2)c2ccccc2n1	-47.3	5.0	nt	60.2*	-3.6	-7.4
O=C(CN1CCN(c2ccccn2)CC1)N1c2ccccc2Sc2ccc(C(F)(F)F)cc21	41.4	1.8	0.0	29.7	4.1	2.9
C=CCc1c(C)[nH]c2c(OC)cccc2c1=S	26.4	-4.7	-1.0	59.9*	11.7	7.8
O=C(CN1C(=O)/C(=C/c2cccc(Br)c2)SC1=S)NC1=NCCS1	0.0	-4.0	-4.0	54.9*	4.5	1.2
O=c1nc(/C=C/c2cccn2-c2ccc([N+](=O)[O-])cc2)cc(C(F)(F)F)[nH]1	-62.7	-23.1	0.0	56.7*	-44.2	-46.9
